Reference: ChEMBL document CHEMBL4513216, “Probing the Open Global Health Chemical Diversity Library for Multistage-Active Starting Points for Next-Generation Antimalarials” (ACS Infect Dis, 2020)
About 2,700 (4%) of roughly 68,000 compounds showed an effect of 50% or more. The full list was thinned out, with strong results kept by preference.

system: Plasmodium berghei; assay: Screen against P. berghei liver stage (PbLuc), transformed with Luciferase, at 2uM; assay type: functional, HepG2; settings: tested at 2 uM

SMILES	INHIBITION [%]
CC(=O)N1CCC(Cc2ccc(-c3ccnn3C)nc2)CC1	35.19
COc1ccccc1CCNC(=O)CNC1CCc2nc(C)nn2C1 (stereo unspecified)	35.56
CCN1CC2(CCN(CC3CCCO3)CC2)OC1=O (stereo unspecified)	6.85
CC(C)n1c(C2CCCN(CC(=O)NC(N)=O)C2)nc2ccccc21 (stereo unspecified)	0.31
COC(=O)c1ccc(NC(C)c2ccc3c(c2)CCC(=O)N3)nn1 (stereo unspecified)	34.22
CCc1ccccc1CN1CC[C@@H](NC(=O)c2cccnc2)[C@H](O)C1	-44.59
COc1cccc(CCC2CCCN(C(C)=O)C2)c1 (stereo unspecified)	79.21
CCNC(c1ccc(F)cc1)c1cccnc1 (stereo unspecified)	-49.8
COCCn1/c(=N\C(=O)CN(C)S(C)(=O)=O)sc2cc(Cl)ccc21	52.05
COc1ccc(C)cc1CN1CCCC1c1noc(C2CC2)n1 (stereo unspecified)	-14.17
Cc1ccc(C(CNCc2cccc3c2OCO3)N2CCOCC2)o1 (stereo unspecified)	71.53
COC(=O)C(C)N1CCCc2cc(OC)ccc2C1 (stereo unspecified)	58.69
CCn1c(C)nnc1SCCNC(=O)Cn1cnc2ccccc2c1=O	38.67
O=C(NCCc1noc(C2CCCO2)n1)c1cn2ccsc2n1 (stereo unspecified)	40.88
CCCN1CCN(C(=O)Cn2nc(C(F)(F)F)c(Br)c2C2CC2)CC1	-3.36
O=C1CCCN1Cc1nnc2n1CCN(Cc1ccccn1)CC2	51.26
c1ccc(OC2COC3(CCN(Cc4ccccn4)CC3)C2)cc1 (stereo unspecified)	62.15
CC(C)C[C@@H](CO)n1cc(-c2cncnc2)nn1	26.99
NC(=O)c1cc(C2CCCN(CCc3ccccn3)C2)n[nH]1 (stereo unspecified)	58.53
CCN(C)c1ncnc2c1CCN(Cc1ccc(OC)cc1)CC2	7.86
Cc1nc(C2CCCN2CCCc2nc3ccccc3o2)no1 (stereo unspecified)	17.19
CCNC(=O)NC(C)(C)C(=O)NCCc1csc2ccccc12	32.03
COc1cccc(C(=O)NS(=O)(=O)c2cccc(C#N)c2)c1	-49.9
COc1ccc(S(=O)(=O)NCCCc2nnc3nc(C)cc(C)n23)cc1	12.7
Cc1noc(C)c1C(=O)N1CCC(c2[nH]ncc2S(C)(=O)=O)C1 (stereo unspecified)	13.58
O=C(NCc1nc[nH]n1)c1cc(COc2cccc(F)c2)[nH]n1	10.22

SMILES	INHIBITION [%]
Cc1noc(CNc2cccc(C(=O)N3CCCC(O)C3)c2)n1 (stereo unspecified)	60.9
Cn1cc(S(=O)(=O)Nc2ccc3[nH]c(C4CCC4)nc3c2)cn1	48.21
Cc1cnn(CC2CCCCN2C(=O)c2ccc(NC3CC3)nc2)c1 (stereo unspecified)	14.53
Cc1cnc(C2(C)CCN(Cc3csc(C)n3)CC2)s1	19.47
COc1ccc(Cn2cc(C(=O)N(C)Cc3ccn[nH]3)nn2)cc1	20.71
Cc1nc(CCN)cc(N2CCC(O)(c3ccc(Cl)cc3)CC2)n1	11.38
COC(=O)C1CCN(C(=O)NCC(C)Cc2cccs2)CC1 (stereo unspecified)	55.39
Cc1cc(C)n(Cc2cc(C(=O)N3CCCC3c3ccccn3)n[nH]2)n1 (stereo unspecified)	-15.08
C=C(C)CNC1CCCN(Cc2noc(C3CC3)n2)C1 (stereo unspecified)	-36.58
Cc1nc2c(c(=O)[nH]1)CN(C(=O)CCC1CCCN(C)C1)C2 (stereo unspecified)	19.48
CC(=O)N1CCC(NC(C)c2cnn(-c3ccc(F)cc3F)c2C)CC1 (stereo unspecified)	79.21
CN(C)C(=O)CCC[S+]([O-])Cc1ccc(Cl)c(Cl)c1 (stereo unspecified)	-32.8
COCC[C@]1(O)CCN(Cc2ccccn2)C[C@H]1C	5.39
OC(CNc1ccc(Cl)cn1)CN1CCOCC1 (stereo unspecified)	12.58
CC(C)Cc1noc(-c2ccc(NCc3noc(C(C)C)n3)nc2)n1	42.17
Cc1ccc(CC(=O)N2Cc3nccn3CC(Cn3cccn3)C2)cc1 (stereo unspecified)	-8.05
Cc1nc(CNC(=O)NC2CCCN(c3ncccn3)C2)cs1 (stereo unspecified)	30.96
Cc1nc(CN2CCCN(Cc3nc4c(F)cccc4[nH]3)CC2)no1	27.86
CC(C)C[C@@H](CO)n1cc(-c2cnc(-c3ccco3)nc2)nn1	-39.9
CN(C)CC1CN(c2ncnc3ccsc23)CCO1 (stereo unspecified)	44.6
O=C(Cn1ccc(C(=O)O)n1)Nc1c(Cl)cccc1Cl	25.07
COc1cccc(-n2nnc(C(=O)N3CCC(C(N)=O)CC3)c2C)c1	56.78
O=C(NCC(F)F)c1cc(-c2ccccc2)nc2ncnn12	5.88
Cc1ccc(N(Cc2ccco2)C(=O)Cc2cc(=O)n(C)[nH]2)cc1	-12.06
COc1ccc(C(=O)C2CCCN(c3cnccn3)C2)c(C)c1 (stereo unspecified)	16.87
CC(Cn1cccn1)NC(=O)NCCCN1CCCCCC1=O (stereo unspecified)	48.37

SMILES	INHIBITION [%]
c1cc(CCN2CCN(c3ccc4nncn4n3)CC2)ccn1	-1.88
Cc1noc(C2CCN(C(C)c3nc(C(C)(C)C)no3)CC2)n1 (stereo unspecified)	11.42
c1ccc2sc(CN3CCOC(Cn4cccn4)C3)nc2c1 (stereo unspecified)	-88.54
Cc1nc(C)n(CC2CCCCN2CCCS(C)(=O)=O)n1 (stereo unspecified)	-12.84
Cc1ccccc1C(C)NC(=O)Cc1c(C)nc2cc(=O)[nH]n2c1C (stereo unspecified)	-18.39
CN(Cc1ccco1)C[C@H]1OC[C@@H]2CCN(Cc3ccccn3)C[C@@H]21	-1.63
O=C1NCCCCC1Sc1nnc(C2CC2)n1C1CC1 (stereo unspecified)	58.24
Cc1ccc(OCC2CCCN(c3nc(CO)cs3)C2)cc1 (stereo unspecified)	-43.42
O=C(CSCC1CC1)N1C[C@H]2CC[C@@H](C1)N(Cc1ccccn1)C2=O	36.66
CCC(Cn1ccc2[nH]c(=O)c(C#N)cc2c1=O)OC (stereo unspecified)	0.03
COCCN1CCC2(CC1)CN(CCn1cccn1)C(=O)CO2	20.2
CN1CCN(CCOc2ccc(NC(=O)c3ccoc3)cc2)CC1	6.78
COCCN1C[C@@H]2CN(S(=O)(=O)c3cccs3)C[C@@H]2C1=O	-8.59
CS(=O)(=O)CCCNC1(c2ccc(Br)cc2)CCC1	55.36
Cn1ccc(C(=O)NCc2ccc(N3CCCCC3)nc2)cc1=O	26.06
Cc1cc(NC(=O)NCC(O)c2ccc(F)c(F)c2)n(C)n1 (stereo unspecified)	-12.19
Cc1cnc(CN(C)C2CCN(CC(=O)Nc3nccs3)C2)o1 (stereo unspecified)	23.24
Cc1nccc([C@@H]2C[C@@H]3CCN(S(=O)(=O)N(C)C)C[C@H]3O2)n1	54.16
COc1cc(OC)c(C2CC(=O)Oc3cc(C)[nH]c(=O)c32)c(OC)c1 (stereo unspecified)	14.96
Cc1nn(C)cc1CNCc1ccc(N(C)C)cc1	8.09
Cc1nc(CCCNC(=O)C2CC(=O)N(C(C)(C)C)C2)sc1C (stereo unspecified)	13.87
CCCc1cc(CN(C)C2CCSCC2)n[nH]1	36.28
NC(=O)c1cc(C2CC2)nc2ccc(F)cc12	-28.49
Cc1cnc(CNc2ncc(C)c(-c3cnn(C)c3)n2)cn1	-20.35
Cc1noc(C)c1CNC(=O)N1CCN(CC2CC2)CC1	-20.36
CN(C)Cc1cnc2n1CCN(C(=O)NC1CCCC1)CC2	16.03

SMILES	INHIBITION [%]
CC(C)(CNc1ccc(S(=O)(=O)C(F)F)cc1)N1CCOCC1	5.02
c1cnc2nc(N3CCCC3c3nnc4n3CCCCC4)ccc2n1 (stereo unspecified)	2.06
CCN1CCC2(CCC1=O)CN(c1cnc3ccccc3n1)CCN2C (stereo unspecified)	-40.52
CC(CNC(=O)N1CCSCC1)Cc1cccs1 (stereo unspecified)	-49.29
COc1ncccc1CNCc1c(C)nn(C)c1N(C)C	11.2
NC(=O)CCn1ccc(NC(=O)c2ccc(OCC3CC3)cc2)n1	-52.01
CC(C)c1nsc(NC2CCOC3(CCCC3)C2)n1 (stereo unspecified)	30.06
Cc1nn(C)c2cnn(Cc3ccc(C(=O)N4CCN(C)CC4)o3)c12	1.33
O=C(NCC1(c2ccc(F)cc2)CC1)N1CCC2(CCOC2)C1 (stereo unspecified)	-21.09
CCN(CCSc1ccccc1)C(=O)c1cn(C2CCC(N)CC2)nn1 (stereo unspecified)	50.61
c1ccc(CN2CC[C@]3(C[C@@H](Oc4ccccn4)CO3)C2)nc1	8.1
COCC(=O)N1CCC2(C1)c1ccccc1S(=O)(=O)N2CC1CC1 (stereo unspecified)	-11.81
CN(C)C(=O)c1csc(-c2ccoc2)n1	38.83
O=C(NC1CC1)N1C[C@H]2CN(c3ccccc3)C(=O)[C@H]2C1	-0.9
CO[C@@H]1CCN(C(=O)c2cc(C)on2)C[C@@H]1Cc1ccccc1	52.91
CCc1nnc(CN(C)C2CCCN(Cc3noc(C4CC4)n3)C2)o1 (stereo unspecified)	-7.13
Cc1cc(=O)[nH]c(NCCNC(=O)CN2CCCCCC2)n1	56.93
O=C(NCC1(Sc2ccccc2)CC1)c1cc[nH]n1	32.51
CC(C)N1CCOCC2(CCN(c3cnccn3)CC2)C1	-10.43
CC(C)C(Sc1ccccc1)C(=O)N(C)Cc1nnc2n1CCC2 (stereo unspecified)	64.39
CCC1CN(CCC(=O)N(C)C)CCN1CCOC (stereo unspecified)	-7.41
CCN1C[C@H]2C3(CCN(C(C)=O)CC3)CC[C@@]2(C(=O)N(C)C)C1	17.47
CC(C)c1cc(NC2CCCN(C(=O)c3cccs3)C2)ncn1 (stereo unspecified)	-13.8
